The text below walks through data of PubChem BioAssay (NCI).

The structures appear in SMILES notation. The panel holds about 79,000 compounds, 15% with a hit somewhere; the sample as a whole holds those more often. A number with no mark means an inactive call. Active and inactive are the calls of the source. Rule as the data show it: active = growth inhibition above about 70%; inactive = the rest.

A short description of the assay: NCI Yeast Anticancer Drug Screen. Data for the mlh1 rad18 strain (AID 175). The following applies: S. cerevisiae mlh1 rad18 strain growth inhibition; at 50.0 µM; stronger effect = higher value. The method in brief:
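Inhibition values reflect reduced growth of mutant yeast versus vehicle-treated controls following compound exposure; the mutations affect DNA damage repair.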
In the case of `CCCCC1(N=[N+]=[N-])C(=O)c2cccc3c2N(CCC3)C1=O` (stereo unspecified), the growth inhibition was 61.5%. As to `CC1(C)OC[C@@H](O)[C@H](Br)CO1`, the growth inhibition was -28.1%. On to `C=COC(=O)C(Cc1ccccc1)NC(=O)OCc1ccccc1` (stereo unspecified), for which the growth inhibition is 6.9%. Consider `CCOC(=O)C12CC(COc3ccc([N+](=O)[O-])cc3)ON1OC(COc1ccc([N+](=O)[O-])cc1)C2` (stereo unspecified), for which the growth inhibition was 28.1%.

Regarding `CN(C)c1ccc(N=C2C=CC(=C(C#N)C#N)c3ccccc32)cc1`, the growth inhibition is -50%. For the compound `O=C1CSC(c2cccnc2)N1CCN1C(=O)CSC1c1cccnc1` (stereo unspecified), the growth inhibition was 19.4%. Turning to `CCOC(=O)N/C=C/C(C)=O`, the growth inhibition was -14.5%.

As for `CCN(CC)CCCNc1ccc2ncn3c4ccc(O)cc4c(=O)c1c23`, the growth inhibition was -6.65%. `CC/C(C=O)=C\NC(=O)Nc1ccccc1`: the growth inhibition is 1.1%.

Take `O=S1(=O)CC=CC1`: the growth inhibition was 3.15%. With `CC(C)CCCC(C)C1CCC2C3CCC4=C/C(=N/O)CCC4(C)C3CCC12C` (stereo unspecified) the figure was 32.6%; with `CCCC(C)(O)C(C)(C)C` (stereo unspecified), -2.15%. Turning to `Cc1ccsc1/C=N/Nc1nncc2ccccc12`, the growth inhibition is 9.7%.

On to `COc1cc2cc3c(c(O)c2c(O)c1/C=C/C(C)C)C(=O)CC(C)(OC(C)=O)C3` (stereo unspecified), for which the growth inhibition was 74.2% (active). With `O=P1(O)Oc2ccc3ccccc3c2-c2c(ccc3ccccc23)O1` the figure was 15.7%; with `Nc1cccc(OCC(O)CN2CCN(c3ccccc3)CC2)c1` (stereo unspecified), 14.7%. With `Cc1ccc(S(=O)(=O)/N=[N+](\[O-])c2ccc(N(C)C)cc2)cc1`, the growth inhibition is -3.35%. With `CCOC(=O)N1CCN(C(=S)N/N=C(\C)c2cnccn2)CC1`, the growth inhibition is 99.3% (active). In the case of `NC1C2CC3CC1CC(C2)O3` (stereo unspecified) it was -14.3%; in that of `NCCN1CCCCCc2ccccc21`, -39.3%. With `[C-]#[N+]N=P(c1ccccc1)(c1ccccc1)c1ccccc1`, the growth inhibition was 5.65%. Turning to `C=CCc1cc(OC)c2c(c1)C(OC)CC(c1ccc(OC)c(OC)c1)O2` (stereo unspecified), the growth inhibition was -17.9%. As for `COc1ccc(N(C)S(=O)(=O)c2ccccc2)cc1`, the growth inhibition is 15.8%. With `Nc1cccc2c1C(=O)c1c(N)cccc1C2=O` the figure was 99.1% (active); with `Cc1ccc(NC2=CC(=O)c3ccccc3C2=O)cc1`, 9.45%. With `COC(=O)C(=NNc1ccccc1[N+](=O)[O-])C(=O)OC` the figure was -2.6%.
